# Screens deposited in PubChem by National Center for Advancing Translational Sciences (NCATS).
# The list is not random: actives were taken first. Their share in the collection is about 11%.
# AmpC detergent: inhibitors of E. coli AmpC beta-lactamase with detergent. P00811. AmpC hydrolysis of nitrocefin, absorbance 480 nm, 0.01% Triton. Potency, µM (highest dose often 114 µM), for inactives: top-dose activity change, negative = inhibition, actives largely listed as inhibitors. 370,000 tested, 0.041% active;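 further: 0% = no-compound wells and -100% = no-enzyme wells; nearly all actives have a fitted effect of over 25% in size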
# Target sequence (P00811 whole entry, looked up): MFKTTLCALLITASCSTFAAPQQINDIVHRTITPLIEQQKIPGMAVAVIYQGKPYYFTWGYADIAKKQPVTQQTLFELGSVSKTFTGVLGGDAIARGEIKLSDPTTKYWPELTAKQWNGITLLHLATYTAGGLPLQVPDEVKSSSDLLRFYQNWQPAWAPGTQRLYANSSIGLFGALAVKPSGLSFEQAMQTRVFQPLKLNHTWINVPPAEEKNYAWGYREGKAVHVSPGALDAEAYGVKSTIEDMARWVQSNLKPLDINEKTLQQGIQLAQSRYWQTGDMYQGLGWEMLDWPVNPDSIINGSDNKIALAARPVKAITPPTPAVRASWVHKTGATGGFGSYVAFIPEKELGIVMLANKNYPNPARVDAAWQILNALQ
#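 AmpC (5.3 nM in the dispensed reagent) in 20 mM phosphate pH 7.0 with 0.01% (detergent screen) or 0.0001% Triton X-100 was preincubated with compounds for 15 min at room temperature. Nitrocefin was then added from an 800 uM solution, and hydrolysis was followed at 480 nm.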
# AMA1 RON2 block: disrupts binding of P. falciparum AMA1 to RON2. AlphaScreen AMA1-biotinylated RON2 peptide binding. Potency, µM (top dose mostly 58.2 µM), without a hit: top-dose activity change, negative = inhibition, hits mostly inhibitors. 360,000 tested, 0.2% active;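 further: 0% = vehicle wells and -100% = peptide control; nearly all actives have a fitted effect of over 45% in size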
#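 AMA1 (3D7) with his tag at 25 nM final met compounds first, then biotinylated RON2 peptide at 25 nM; detection used donor plus acceptor beads, 10 µg/mL apiece, read by AlphaScreen after 30 min at room temperature.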
# Pf growth 96h: P. falciparum growth inhibition at 96 hour, primary screen for plastid delayed-death inhibitors. P. falciparum luciferase reporter growth, 96 h. Potency, µM (doses to about 28.7 µM), for inactives: top-dose activity change, negative = inhibition, actives largely listed as inhibitors. 320,000 tested, 6.9% active
#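 Parasite growth measured via integrated firefly luciferase reporter in P. falciparum. Infected erythrocytes at 2% hematocrit, 0.05% parasitemia final were treated 96 hours at 37 C under 5% CO2, and luminescence was read.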
# HCV inh: blocks hepatitis C virus; AID 651820; Potency, µM (titrated, usually from 41.8 µM), for the others: top-dose activity change, negative = inhibition, hits mostly inhibitors; Huh7.5.1 HCVcc-Cre infection, luciferase reporter, 44 h; 340,000 tested, 3.4% active
#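 Cells (1,000/well) were plated 4 h before compound, then infected with HCVcc-Cre virus (~0.5 moi). After 44 h further culture, infection was read as luciferase luminescence following a 15 min substrate incubation at room temperature.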
# AmpC no deterg: blocks E. coli AmpC beta-lactamase in detergent-free assay. Potency, µM (doses to about 57.1 µM), without a hit: at the top dose activity change, negative = inhibition, actives largely listed as inhibitors. 330,000 tested, 0.52% active. AmpC nitrocefin hydrolysis, absorbance 480 nm, 0.0001% Triton. AID 485341. P00811;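 further: plate controls were no compound for no effect and no enzyme for full effect; nearly all actives have a fitted effect of over 20% in size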
#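 AmpC (5.3 nM in the dispensed reagent) in 20 mM phosphate pH 7.0 with 0.01% (detergent screen) or 0.0001% Triton X-100 was preincubated with compounds for 15 min at room temperature. Nitrocefin was then added from an 800 uM solution, and hydrolysis was followed at 480 nm.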
# Pf growth 48h: P. falciparum growth inhibition at 48 hours (one generation); P. falciparum luciferase growth in erythrocytes, 48 h; Potency, µM (titrated, usually from 28.7 µM), for inactives: top-dose activity change, negative = inhibition, most hits filed as inhibitors; 310,000 tested, 5.9% active; AID 504832
#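 Read-out is firefly luciferase luminescence from an integrated reporter in P. falciparum, so falling signal marks reduced parasite growth. Infected erythrocytes were at 2% hematocrit and 0.1% parasitemia (final) in Albumax-supplemented RPMI 1640.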
# * = called active by the depositor; ? = inconclusive; · = no result given. The call rests on the fitted dose curve; in most records, active means well fitted curve in the direction sought with a large enough effect; inconclusive means small, poorly fitted or top-dose-only effect, or another doubt; inactive means no such curve, though single readings can be large; an effect the other way counts as inactive or inconclusive. Unless noted, on the % scale 0 is the no-effect control and ±100 the full control effect; potency means the concentration at half of the fitted maximal effect.
SMILES,AmpC detergent,AMA1 RON2 block,Pf growth 96h,HCV inh,AmpC no deterg,Pf growth 48h
COc1c(/C=N/Nc2ccc([N+](=O)[O-])cc2[N+](=O)[O-])c(C)nn1-c1ccccc1,-9.2%,-14.4%,?,1.8%,-12.1%,9.9%
CCCCNC(=O)COC(=O)c1c2c(nc3ccccc13)/C(=C/c1cccs1)CC2,-4.7%,37.5%,?,2.24µM*,25.1µM*,-24.8%
O=C(c1ccccc1)c1nn(-c2ccc(Cl)cc2)c(=O)cc1C(F)(F)F,-5.0%,-8.1%,?,6.31µM*,-6.9%,?
COCCn1c(C)cc(C(=O)CSc2nc3ccccc3c(=O)[nH]2)c1C,-6.8%,2.1%,0.294µM*,8.91µM*,-17.3%,10.1%
COc1ccccc1C(CNC(=O)c1oc2ccccc2c1C)N1CCCC1 (stereo not drawn),3.0%,-1.1%,13.1µM*,-3.4%,-11.4%,?
Cc1ccccc1-n1c(SCc2c(C)noc2C)nnc1-c1c[nH]c2ccccc12,?,-7.0%,14.7µM*,?,-8.7%,?
C/C(=N\NC(=S)NC(C)C)c1ccccc1OC(F)F,-9.9%,12.6%,8.28µM*,14.1µM*,-28.9%,-20.2%
CCNC(=O)O/N=C(\C)c1sc(-c2ccccc2)nc1C,-3.8%,5.0%,?,11.2µM*,147.2%,16.8%
COc1ccccc1CNC(=O)CCn1cnc2ccccc2c1=O,1.9%,·,·,·,·,·
Cc1ccc(OCc2nnc(-c3ccccc3)o2)cc1,6.6%,·,·,·,·,·
COc1ccc(C)cc1NC(=O)c1nnn(Cc2cccc(C(F)(F)F)c2)c1N,13.4%,4.1%,13.1µM*,?,-27.3%,-2.2%
CC(C)Cc1cc(C(=O)N2CCCC(C(=O)c3cc(F)ccc3F)C2)no1 (stereo not drawn),6.5%,-3.2%,4.65µM*,-19.7%,21.2%,7.4%
Cc1c(Cl)cccc1NC(=O)Cn1cnc(S(=O)(=O)N2CCCC2)c1,-2.9%,-1.9%,7.38µM*,9.1%,-16.7%,-0.3%
N#CCC(=O)NN,·,·,0.2%,·,·,4.7%
Cc1ccc2c(c1)c1c3n2CCN(C(=O)c2cccc(C(F)(F)F)c2)C3CCC1 (stereo not drawn),0.0%,·,·,·,·,·
Cc1ccccc1CN1C(=O)CSc2ccc(C(=O)N3CCOCC3)cc21,-10.9%,-6.9%,?,3.2%,25.5%,-24.5%
CCN(CC)C(=O)Cn1cc(S(=O)(=O)CC(=O)Nc2ccc(C(N)=O)cc2)c2ccccc21,-12.9%,3.4%,?,0.562µM*,2.6%,-6.6%
CC(=O)Nc1ccc(S(=O)(=O)NC(C(=O)O)C2=CCC=CC2)cc1 (stereo not drawn),-15.0%,2.7%,3.7µM*,18.6%,-6.0%,28.1%
N#CCC(=O)Nc1ccc(C(=O)OCC(=O)N=c2sccn2Cc2ccccc2Cl)cc1,-13.6%,4.2%,?,?,10µM*,11.7µM*
COc1ccc(-c2[nH]c(-c3ccc(O)cc3)nc2-c2ccccc2)cc1,-1.5%,·,·,·,·,·
O=C(c1ccc(CNS(=O)(=O)c2ccccc2)cc1)N1CCN(Cc2ccccc2)CC1,-4.0%,5.3%,·,11.2µM*,87.4%,-20.4%
COc1cccc(N(C(=O)c2ccco2)C(C(=O)NC2CCCC2)c2ccc(N(C)C)cc2)c1 (stereo not drawn),-0.3%,-4.9%,16.4%,?,-2.9%,0.0%
CCC1=C(OC(=O)N(CC)CC)N2C(=O)OC(=NCC(=O)OC)[C@]2(C)[C@H]2C1=CC[C@H]1C(=O)N(C)C(=O)[C@H]12,-2.6%,-1.6%,54.2%,14.3%,74.6%,30.9%
CC(=O)N1CCCc2cc(S(=O)(=O)N3CCN(c4ccccc4F)CC3)ccc21,2.8%,·,·,·,·,·
c1cncc(-c2nc(NCc3ccc4c(c3)OCO4)c3ccccc3n2)c1,9.0%,23.7%,10.4µM*,11.2µM*,-44.3%,13.1µM*
SMILES,AmpC detergent,AMA1 RON2 block,Pf growth 96h,HCV inh,AmpC no deterg,Pf growth 48h
COC(=O)c1ccc2c(c1)c(C#Cc1ccccc1)c(-c1ccccc1)n2C,·,71.5%,·,?,-25.6%,·
C=CCNC(=O)CSc1nnc(-c2ccncc2)n1CCc1ccccc1,-1.9%,?,11.7µM*,20.6%,1.0%,0.7%
Cc1cc(F)ccc1NC(=O)CCn1nc(C)c(S(=O)(=O)N2CCCCC2)c1C,-2.4%,·,·,·,·,·
CCC(CC)C(=O)N1CCc2cc(OC)c(OC)cc2C1COc1ccc(C(=O)OC)cc1 (stereo not drawn),-5.3%,·,·,·,·,·
Cc1ccc(Cl)cc1N1CCN(C(=O)c2noc(C)c2[N+](=O)[O-])CC1,-8.7%,-0.3%,?,10µM*,4.7%,?
COc1cccc(Nc2nc(N)nc(CCl)n2)c1,3.9%,6.9%,?,?,-26.0%,?
ClCCN(CCCl)c1ccc(-n2cnc3c(Cl)ncnc32)cc1,·,-10.3%,·,12.6µM*,·,·
COc1ccc(F)cc1C(=O)C1CCCN(Cc2c[nH]c3ccccc23)C1 (stereo not drawn),-0.3%,-7.8%,13.1µM*,-22.9%,22.9%,?
Cc1cccc(N(CC(N)=O)C2SC(=O)N(Cc3cccc(C(=O)O)c3)C2=O)c1 (stereo not drawn),-6.6%,·,·,·,·,·
OC(CN1C2=NCCCN2c2ccccc21)c1ccc(Cl)cc1 (stereo not drawn),-17.2%,1.1%,209.2%,?,-4.3%,·
CCOC(=O)c1ccc(N2C(=O)c3n[nH]c(-c4ccco4)c3C2c2ccc(C)cc2)cc1 (stereo not drawn),-2.1%,·,·,·,·,·
O=C1C=C(O)c2cccc3cccc1c23,-21.6%,-1.7%,?,20.8%,-31.1%,3.7%
O=C(COCc1cc(-c2ccc(F)cc2)on1)Nc1cccc(C(F)(F)F)c1,16.8%,·,·,·,·,·
CC(C)CC1Nc2ncnc(N3CCOCC3)c2N(Cc2ccccc2)C1=O (stereo not drawn),·,11.7%,·,4.7%,-16.2%,·
CC(=O)Nc1ccc(S(=O)(=O)N[C@H](C(=O)O)C(C)C)cc1,?,-2.5%,-29.4%,3.5%,-16.9%,3.9%
COc1ccc(-c2n[nH]c3c2CN(C(=O)c2ccc(OC)c(OC)c2)CC3)cc1,4.1%,-4.3%,11.7µM*,-19.3%,13.1%,?
N/C(CN1CCCC1=O)=N\OC(=O)c1ccc(Cl)cc1,-5.7%,-1.4%,11.7µM*,34.1%,-1.0%,0.6%
O=C(Nc1ccc(Cl)c(S(=O)(=O)N2CCCCC2)c1)c1cnccn1,?,23.7%,?,-8.4%,-3.6%,?
